Marburg entry inh – Marburg virus entry inhibition. Marburg virus pseudotyped entry inhibition, cell reporter. Potency, µM (doses to about 37.8 µM), actives largely listed as inhibitors. 300,000 tested, 1.8% active. AID 540276; calls by dose curve; tested in HEK293 cells
Vaccinia mCherry – inhibitors of vaccinia virus infection (mCherry reporter signal) | Vaccinia virus mCherry reporter infection, fluorescence | Potency, µM (top dose mostly 36.5 µM), usual class: inhibitors | 310,000 tested, 0.63% active | AID 720579; calls by dose curve; tested in A549 cells; also: nearly all actives have a fitted effect of over 35% in size
FMDV inh – foot and mouth disease virus antiviral activity; FMDV antiviral cell-based qHTS; Potency, µM (top dose mostly 57.9 µM), most hits filed as inhibitors; 410,000 tested, 1.2% active; AID 1159524; calls by dose curve; tested in HEK293T cells; also: read-out not given here; nearly all actives have a fitted effect of over 45% in size
Vaccinia Venus – vaccinia inhibition (Venus reporter); Potency, µM (series often up to 36.5 µM), usual class: inhibitors; Vaccinia virus Venus reporter expression, fluorescence; 330,000 tested, 0.46% active; AID 720580; calls by dose curve; tested in A549 cells; also: nearly all actives have a fitted effect of over 30% in size
Lassa entry inh – blocks Lassa virus binding to or entry into cells; Potency, µM (titrated, usually from 37.9 µM), most hits filed as inhibitors; Lassa virus pseudotype entry inhibition, cell reporter; AID 540256; 300,000 tested, 1.2% active; calls by dose curve; tested in HEK293 cells; also: nearly all actives have a fitted effect of over 50% in size
HCMV inh – human cytomegalovirus inhibition | activity change, negative = inhibition, % at 57.5 µM | HFF cells, HCMV-luciferase reporter, 72 h; hits give low values | 410,000 tested, 4.5% active; in the data active = activity change below about -60%; inconclusive = no clear call, values can overlap the other calls; inactive = above about -39%
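Human foreskin fibroblasts infected with luciferase-reporter HCMV at MOI 1 PFU/cell, compounds at two doses. Luciferase measured 72 h post infection; normalized to buffer-only basal and Salinomycin (10uM) controls.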
Of the large screens only hits and unclear results are named; the others gave an inactive call. Only some compounds are listed: those with a hit (about 6.5% of all), similar ones and a draw of the others.

O=C1CCCN1c1ccc(S(=O)(=O)Nc2ccc3c(c2)OCCO3)cc1	Marburg entry inh inconclusive, Vaccinia mCherry inconclusive, Vaccinia Venus inconclusive, Lassa entry inh inconclusive, HCMV inh -81 (no result: FMDV inh)
COC(=O)C1=C(C)N(Cc2ccco2)C(=O)NC1c1ccc(Br)cc1 (configuration not stated)	Marburg entry inh inconclusive (no result: Vaccinia mCherry, FMDV inh, Vaccinia Venus, HCMV inh)
CN(C)c1ccc(/C=N/N=C2/NC(=O)/C(=C/c3ccc([N+](=O)[O-])cc3)S2)cc1	Marburg entry inh inconclusive, FMDV inh 8.91µM, Lassa entry inh 2µM
O=C(Cc1coc2cc3c(cc12)CCC3)OCC(=O)N1CCCC1=O	Marburg entry inh inconclusive, FMDV inh 14µM, Lassa entry inh inconclusive
COC(=O)C1CCN(Cc2ccc3c(c2)CN(C(=O)c2cc(C)on2)CCO3)CC1	none (no result: Marburg entry inh, Lassa entry inh, HCMV inh)
CCOc1ccc2nc(NC(=O)Nc3ccccc3)sc2c1	Marburg entry inh inconclusive, Lassa entry inh inconclusive
CCOc1ccc(C(c2c(NC(=O)c3ccccc3)sc(C)c2C)N2CCN(C)CC2)cc1 (configuration not stated)	Marburg entry inh inconclusive, Vaccinia Venus inconclusive, Lassa entry inh inconclusive
Cc1cnc([N+](=O)[O-])n1CCOC(=O)NC(=O)c1ccccc1Cl	HCMV inh -66 (no result: Lassa entry inh)
Cc1ccc(S(=O)(=O)c2nc(NCCN(C)C)sc2Cl)cc1	Marburg entry inh inconclusive, HCMV inh inconclusive (no result: Vaccinia mCherry, Vaccinia Venus)
COc1ccc(C(=O)Oc2c(CN3CCOCC3)cc(Cl)c3cccnc23)cc1	Marburg entry inh inconclusive, Vaccinia Venus inconclusive, HCMV inh -75 (no result: Vaccinia mCherry)
C/C(=C\c1ccccc1)C(=O)NCCN1CCOCC1	none (no result: Marburg entry inh, Lassa entry inh)
Cc1cccc2cc(CN(C(=S)NCC(C)C)C3CCCC3)c(=O)[nH]c12	Marburg entry inh inconclusive
CCn1c(-c2nonc2N)nc2c(C#CC(C)(C)O)nc(OC(CN)c3ccccc3)cc21 (configuration not stated)	Lassa entry inh 8.88µM (no result: Marburg entry inh, Vaccinia mCherry, FMDV inh, Vaccinia Venus, HCMV inh)
CC(=O)c1cccc(Nc2nc(-c3cccc([N+](=O)[O-])c3)cs2)c1	Marburg entry inh inconclusive, Vaccinia mCherry inconclusive, Lassa entry inh inconclusive
CCCC(=O)NC1CCc2cc(OC)c(OC)c(OC)c2-c2ccc(OC)c(=O)cc21 (configuration not stated)	Marburg entry inh inconclusive, Vaccinia mCherry inconclusive, Vaccinia Venus inconclusive, Lassa entry inh inconclusive, HCMV inh -91
CC1(C(=O)Nc2ccc3[nH]ncc3c2)CCN1C(=O)Cc1ccc(-c2ccccc2)cc1 (configuration not stated)	FMDV inh 40µM, HCMV inh inconclusive (no result: Marburg entry inh, Lassa entry inh)
Cn1ccc2c(OCC(=O)NCc3ccccc3Cl)cccc2c1=O	none (no result: Marburg entry inh)
COCCCNC(=O)c1c(NC(=O)Cc2coc3cc(C)ccc23)sc2c1CCCC2	Marburg entry inh inconclusive, Lassa entry inh inconclusive, HCMV inh inconclusive
COc1ccc(/C=N/NC(=O)c2cc(OC)c(OC)c(OC)c2)cc1CN1CCc2cc(OC)c(OC)cc2C1C (configuration not stated)	Marburg entry inh 14µM
Cc1cccc(N=N/C(=C\O)C(=O)c2ccc(Br)cc2)c1	Marburg entry inh 7.9µM, Lassa entry inh 5.6µM, HCMV inh -77
CC(C)CCNc1nc2c(c(=O)[nH]c(=O)n2C)n1CC(O)COC(C)C (configuration not stated)	HCMV inh -65.6 (no result: Vaccinia mCherry)
COc1cc(=O)n2c(c1C(=O)N(C)Cc1cscn1)CCN(C(=O)c1cccc(C)c1C)CC2	none (no result: Marburg entry inh, Lassa entry inh, HCMV inh)
COc1ccc(OC)c(CNC(=O)CCc2c(C)nc3c(c2C)c(=O)n(C)c(=O)n3C)c1	none
O=C(N/N=C/c1ccccc1)c1ccc2c(c1)OCO2	HCMV inh inconclusive (no result: Marburg entry inh, Vaccinia mCherry, Vaccinia Venus, Lassa entry inh)
O=C1NCCCc2c1oc1ccc(O)cc21	Marburg entry inh inconclusive, Lassa entry inh inconclusive, HCMV inh -62.6 (no result: Vaccinia mCherry, Vaccinia Venus)
O=C(N/N=C\c1ccc(-c2ccc([N+](=O)[O-])cc2)o1)c1ccc2c(c1)OCO2	none
COc1cc2c(cc1OC)C(COc1ccc3c(C)cc(=O)oc3c1)N(C(=O)c1ccccc1F)CC2 (configuration not stated)	none
OCCNc1ncnc2c1ncn2[C@H]1CN(Cc2ccc(-c3ccccc3)cc2)C[C@@H](CO)O1	FMDV inh inconclusive (no result: Marburg entry inh, Lassa entry inh, HCMV inh)
Cc1cc(S(=O)(=O)NC(C)C)ccc1OCC(=O)N1CCN(Cc2ccc3c(c2)OCO3)CC1	Marburg entry inh inconclusive, FMDV inh inconclusive, Vaccinia Venus inconclusive, Lassa entry inh 8.2µM, HCMV inh -84
Cc1ccc(-n2ncc3c(SCc4ccccc4)ncnc32)cc1	Marburg entry inh inconclusive, HCMV inh -62.9
CCCN(CCC)CCCNC(=O)C1CCN(c2nc3ccc(CC)cc3s2)CC1	HCMV inh -101
O=C(NCc1ccc2c(c1)OCO2)[C@H]1[C@H](CO)[C@H]2Cn3c(cccc3=O)[C@@H]1N2Cc1ccccc1	none (no result: Marburg entry inh, Vaccinia mCherry, FMDV inh, Vaccinia Venus, Lassa entry inh)
COc1cc(CN2CCc3ccc(NC(=O)CCc4ccccc4OC)cc3C2)ccc1O	none (no result: Marburg entry inh, Vaccinia mCherry, Vaccinia Venus, Lassa entry inh)
COc1ccc(CNC(=O)c2ccccc2[N+](=O)[O-])cc1	Marburg entry inh inconclusive, HCMV inh -108 (no result: Vaccinia mCherry, Vaccinia Venus)
O=C(Cn1c(=O)oc2ccccc21)N(Cc1ccccc1)C1CCS(=O)(=O)C1 (configuration not stated)	HCMV inh -101
CC(NC(=O)C1CCOCC1)c1nnc2n1CCN(Cc1ccc3ccccc3c1)CC2 (configuration not stated)	none (no result: Marburg entry inh, Lassa entry inh, HCMV inh)
CCOC(=O)C1(CCc2ccccc2)CCN(Cc2cccc3c2OCO3)CC1	Marburg entry inh 12.6µM, FMDV inh inconclusive, Lassa entry inh inconclusive, HCMV inh inconclusive
O=C(N/N=C/c1ccc(O)cc1)c1cc(-c2ccc3c(c2)OCO3)n[nH]1	Marburg entry inh 7.9µM, Vaccinia mCherry inconclusive, Lassa entry inh inconclusive, HCMV inh inconclusive
COC1(OC)N=C(N)C2(C#N)C(c3ccc(F)cc3)C12C#N (configuration not stated)	none
CC(C)(C)N(Cc1ccc2c(c1)OCO2)C(=O)/C=C\S(=O)c1ccccc1 (configuration not stated)	Marburg entry inh inconclusive, Vaccinia mCherry 8.91µM, Vaccinia Venus 14.1µM, Lassa entry inh inconclusive
Cc1ncc2c(c1CNS(=O)(=O)c1cccs1)CCN(C(=O)/C=C/c1ccc(F)cc1F)C2	none (no result: Marburg entry inh, Lassa entry inh, HCMV inh)
CCC(=O)N1CCN(c2ccccc2NC(=O)Cc2ccccc2)CC1	none (no result: Vaccinia mCherry)
OC1(c2ccc(Cl)cc2)CCN(Cc2cn[nH]c2-c2ccc(F)cc2)CC1	Marburg entry inh inconclusive, HCMV inh -77.7
C#CCOCCOCCOCCNc1nc(N2CCN(C(=O)CCCCCCCCCCNC(=O)[C@@H](CCSC)n3cc(CCO)nn3)CC2)nc(N2CCN(C(=O)CCCCCCCCCCNC(=O)[C@H]([C@@H](C)CC)n3cc(CCCCCN)nn3)CC2)n1	FMDV inh inconclusive, Vaccinia Venus 10µM (no result: Marburg entry inh, Lassa entry inh, HCMV inh)
CN(CC(=O)Nc1ccccc1-c1ccccc1)Cc1ccccc1Cl	Marburg entry inh 11µM, HCMV inh inconclusive
CC(=O)Nc1cccc(-c2cn3ccc(C)cc3n2)c1	none (no result: Marburg entry inh, Vaccinia mCherry, Vaccinia Venus, Lassa entry inh)
COc1ccc(O)c(/C=N/NC(=O)c2ccc(N3CCCC3=O)cc2)c1	Marburg entry inh inconclusive, Vaccinia mCherry 2.8µM, Vaccinia Venus inconclusive, Lassa entry inh inconclusive, HCMV inh inconclusive
COc1ccc(Cl)cc1S(=O)(=O)NCc1ccc2c(c1)CCN2C(=O)c1cccc(C)c1	Lassa entry inh inconclusive, HCMV inh -87 (no result: Marburg entry inh)
CCc1ccc(C(O)c2ncc(-c3ccccc3Cl)[nH]2)cc1 (configuration not stated)	HCMV inh -96 (no result: Marburg entry inh, Lassa entry inh)
COc1ccc(-c2c(C)oc3ccc(C)cc23)cc1	none (no result: Vaccinia mCherry, Vaccinia Venus)
CCN(CC)c1ccc(C(=O)NCc2ccc3c(c2)CCN3C(=O)c2ccc(F)cc2)cc1	Vaccinia mCherry inconclusive (no result: Marburg entry inh)

Compound activity deposited in PubChem BioAssay by National Center for Advancing Translational Sciences (NCATS).
